Our source for the growth inhibition values is PubChem BioAssay (NCI).

The panel holds about 79,000 compounds, 15% with a hit somewhere; the sample as a whole holds those more often. A number with no mark means an inactive call. The source made the active and inactive calls. No stated cut-off is given here; in the data, active means growth inhibition above about 70%; inactive means the rest.

One experiment can be described thus: NCI Yeast Anticancer Drug Screen. Data for the rad50 strain (AID 155).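 Further: 0% = growth of vehicle-only cultures of the same strain.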 As to conditions: S. cerevisiae rad50 strain growth inhibition; at 100.0 µM; stronger effect = higher value. The procedure, abridged: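 Relative growth inhibition (compound vs vehicle) was measured in yeast with a defined repair-gene alteration.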
Turning to `CCOC(=O)C1=C(C)NC(C)=C(C(=O)OCC)C1c1cccc([N+](=O)[O-])c1`, the growth inhibition is 88% (active).

Turning to `Cc1ccc2c(/C=C/c3ccc(N(C)C)cc3)ccnc2c1C`, the growth inhibition was 67%.

For `O=C1C(Br)=CC(Br)(Br)C=C1Br`, the growth inhibition was 98% (active).

The nature of a further experiment: NCI Yeast Anticancer Drug Screen. Data for the mec2-1 strain (AID 157). As to conditions: S. cerevisiae mec2-1 strain, at 1.2 µM, stronger effect = higher value. The procedure, abridged: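 Mutant yeast (mec2-1) grown with compound; growth inhibition relative to vehicle control reported.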
As for `CNC(=O)OCc1c(COC(=O)NC)c(C)n(-c2ccc(Cl)c(Cl)c2)c1C`, the growth inhibition is -27%.

As for `COc1ccc2nc(N/N=C/c3sccc3C)cc(C)c2c1`, the growth inhibition is -13%.

Take `O=C(O)/C=C\C(=O)NNc1ccc(Br)cc1`: the growth inhibition was 1%.

On to `S=c1[nH]nc(Cc2ccccc2)c(=S)[nH]1`, for which the growth inhibition was -8%.

In the case of `CCN(CC)CCSc1c2ccccc2nc2cc(NCC(=O)Nc3ccccc3-c3ccccc3NC(=O)CNc3ccc4c(SCCN(CC)CC)c5ccccc5nc4c3)ccc12`, the growth inhibition was 23%.

In the case of `Cc1ccc(N(C=O)c2c([N+](=O)[O-])cc([N+](=O)[O-])c3c2=[N+]([O-])CN=3)cc1`, the growth inhibition was 8%.

`COc1ccc(C(=O)OCCc2ccccc2)cc1`: the growth inhibition was -1%.

For the molecule `COc1ccc(C(=O)NCCN(C)C)c2nc3ccccc3cc12`, the growth inhibition was 18%.

Turning to `NCC(O)CSCc1ccc(Cl)cc1` (stereo not given), the growth inhibition was -3%.

Regarding `CN(C)/N=N/c1nc[nH]c1C(N)=O`, the growth inhibition is 0%.

`O=c1[nH]c(=O)n(CCCO)cc1F`: the growth inhibition was -36%.

For the molecule `COc1ccc(/C(=N/O)c2ccccc2C2=Nc3ccccc3C(NCc3ccccc3)O2)cc1C` (stereo not given), the growth inhibition was -2%.

With `CCCC(=O)OC(OC(=O)CCC)c1ccc([N+](=O)[O-])o1`, the growth inhibition was -4%.

Consider `O=C(/C(=C/c1ccccc1)CBr)c1ccccc1`, for which the growth inhibition is 3%.

Take `O=C(Cc1ccccc1F)NC1=C(Cl)C(=O)c2ccccc2C1=O`: the growth inhibition was 41%.

On to `Cc1cccc(N2CCN(C(=O)/C(=C/c3ccccc3)NC(=O)c3ccccc3)CC2)c1`, for which the growth inhibition was -1%.

Take `c1cc(Nc2ccc3c(c2)OCO3)c2cc(C3CCCCC3)ccc2n1`: the growth inhibition was -3%.

Turning to `Cc1ccc2nc(N/N=C/c3ccc(C)s3)cc(C)c2c1`, the growth inhibition was -23%.

For `COc1cc(NCCCCCNC(C)C)c2ncccc2c1Cl`, the growth inhibition is -1%.

Turning to `COc1ccc2cc(CN3CCC(C4CCN(Cc5ccc6cc(OC)ccc6c5)CC4)CC3)ccc2c1`, the growth inhibition was -17%.

Turning to `CC(=O)O/N=C/c1c2ccccc2cc2ccccc12`, the growth inhibition is -3%.

Take `CC[C@@]1(OC(=O)CN(C)C)C(=O)OCc2c1cc1n(c2=O)Cc2cc3ccccc3nc2-1`: the growth inhibition is 2%.

Regarding `CC1(C)CC(=O)C(C(CC(c2ccccc2)c2cc3c(cc2O)OCO3)C2=C(O)CC(C)(C)CC2=O)=C(O)C1` (stereo not given), the growth inhibition is -6%.

Take `CCCCCCC(CCl)c1sc(-c2csc(CCNC(=O)OC(C)(C)C)n2)nc1C(=O)OC` (stereo not given): the growth inhibition was 0%.

Turning to `CCOC(=O)C1=C(C)NC(C)=C(C(=O)OCC)C1c1cccc([N+](=O)[O-])c1`, the growth inhibition was -36%.

Take `Cc1ccc2c(/C=C/c3ccc(N(C)C)cc3)ccnc2c1C`: the growth inhibition was -27%.

As to `O=C1C(Br)=CC(Br)(Br)C=C1Br`, the growth inhibition is 6%.
